# Compound activity as filed in PubChem.
# FAS TE block: inhibitors of human fatty acid synthase thioesterase domain | 360,000 compounds, 0.67% hits | P49327 | recombinant FAS-TE, OMFH fluorogenic substrate, fluorescence endpoint | inhibition, % at 15 µM | AID 602261;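 active = compounds whose normalised, plate-corrected inhibition of enzyme fluorescence in the single-dose primary screen is 50% or more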;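 note: 0% = DMSO with enzyme and 100% = substrate without enzyme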
# Target sequence (P49327 whole entry, looked up, the tested form may be a part): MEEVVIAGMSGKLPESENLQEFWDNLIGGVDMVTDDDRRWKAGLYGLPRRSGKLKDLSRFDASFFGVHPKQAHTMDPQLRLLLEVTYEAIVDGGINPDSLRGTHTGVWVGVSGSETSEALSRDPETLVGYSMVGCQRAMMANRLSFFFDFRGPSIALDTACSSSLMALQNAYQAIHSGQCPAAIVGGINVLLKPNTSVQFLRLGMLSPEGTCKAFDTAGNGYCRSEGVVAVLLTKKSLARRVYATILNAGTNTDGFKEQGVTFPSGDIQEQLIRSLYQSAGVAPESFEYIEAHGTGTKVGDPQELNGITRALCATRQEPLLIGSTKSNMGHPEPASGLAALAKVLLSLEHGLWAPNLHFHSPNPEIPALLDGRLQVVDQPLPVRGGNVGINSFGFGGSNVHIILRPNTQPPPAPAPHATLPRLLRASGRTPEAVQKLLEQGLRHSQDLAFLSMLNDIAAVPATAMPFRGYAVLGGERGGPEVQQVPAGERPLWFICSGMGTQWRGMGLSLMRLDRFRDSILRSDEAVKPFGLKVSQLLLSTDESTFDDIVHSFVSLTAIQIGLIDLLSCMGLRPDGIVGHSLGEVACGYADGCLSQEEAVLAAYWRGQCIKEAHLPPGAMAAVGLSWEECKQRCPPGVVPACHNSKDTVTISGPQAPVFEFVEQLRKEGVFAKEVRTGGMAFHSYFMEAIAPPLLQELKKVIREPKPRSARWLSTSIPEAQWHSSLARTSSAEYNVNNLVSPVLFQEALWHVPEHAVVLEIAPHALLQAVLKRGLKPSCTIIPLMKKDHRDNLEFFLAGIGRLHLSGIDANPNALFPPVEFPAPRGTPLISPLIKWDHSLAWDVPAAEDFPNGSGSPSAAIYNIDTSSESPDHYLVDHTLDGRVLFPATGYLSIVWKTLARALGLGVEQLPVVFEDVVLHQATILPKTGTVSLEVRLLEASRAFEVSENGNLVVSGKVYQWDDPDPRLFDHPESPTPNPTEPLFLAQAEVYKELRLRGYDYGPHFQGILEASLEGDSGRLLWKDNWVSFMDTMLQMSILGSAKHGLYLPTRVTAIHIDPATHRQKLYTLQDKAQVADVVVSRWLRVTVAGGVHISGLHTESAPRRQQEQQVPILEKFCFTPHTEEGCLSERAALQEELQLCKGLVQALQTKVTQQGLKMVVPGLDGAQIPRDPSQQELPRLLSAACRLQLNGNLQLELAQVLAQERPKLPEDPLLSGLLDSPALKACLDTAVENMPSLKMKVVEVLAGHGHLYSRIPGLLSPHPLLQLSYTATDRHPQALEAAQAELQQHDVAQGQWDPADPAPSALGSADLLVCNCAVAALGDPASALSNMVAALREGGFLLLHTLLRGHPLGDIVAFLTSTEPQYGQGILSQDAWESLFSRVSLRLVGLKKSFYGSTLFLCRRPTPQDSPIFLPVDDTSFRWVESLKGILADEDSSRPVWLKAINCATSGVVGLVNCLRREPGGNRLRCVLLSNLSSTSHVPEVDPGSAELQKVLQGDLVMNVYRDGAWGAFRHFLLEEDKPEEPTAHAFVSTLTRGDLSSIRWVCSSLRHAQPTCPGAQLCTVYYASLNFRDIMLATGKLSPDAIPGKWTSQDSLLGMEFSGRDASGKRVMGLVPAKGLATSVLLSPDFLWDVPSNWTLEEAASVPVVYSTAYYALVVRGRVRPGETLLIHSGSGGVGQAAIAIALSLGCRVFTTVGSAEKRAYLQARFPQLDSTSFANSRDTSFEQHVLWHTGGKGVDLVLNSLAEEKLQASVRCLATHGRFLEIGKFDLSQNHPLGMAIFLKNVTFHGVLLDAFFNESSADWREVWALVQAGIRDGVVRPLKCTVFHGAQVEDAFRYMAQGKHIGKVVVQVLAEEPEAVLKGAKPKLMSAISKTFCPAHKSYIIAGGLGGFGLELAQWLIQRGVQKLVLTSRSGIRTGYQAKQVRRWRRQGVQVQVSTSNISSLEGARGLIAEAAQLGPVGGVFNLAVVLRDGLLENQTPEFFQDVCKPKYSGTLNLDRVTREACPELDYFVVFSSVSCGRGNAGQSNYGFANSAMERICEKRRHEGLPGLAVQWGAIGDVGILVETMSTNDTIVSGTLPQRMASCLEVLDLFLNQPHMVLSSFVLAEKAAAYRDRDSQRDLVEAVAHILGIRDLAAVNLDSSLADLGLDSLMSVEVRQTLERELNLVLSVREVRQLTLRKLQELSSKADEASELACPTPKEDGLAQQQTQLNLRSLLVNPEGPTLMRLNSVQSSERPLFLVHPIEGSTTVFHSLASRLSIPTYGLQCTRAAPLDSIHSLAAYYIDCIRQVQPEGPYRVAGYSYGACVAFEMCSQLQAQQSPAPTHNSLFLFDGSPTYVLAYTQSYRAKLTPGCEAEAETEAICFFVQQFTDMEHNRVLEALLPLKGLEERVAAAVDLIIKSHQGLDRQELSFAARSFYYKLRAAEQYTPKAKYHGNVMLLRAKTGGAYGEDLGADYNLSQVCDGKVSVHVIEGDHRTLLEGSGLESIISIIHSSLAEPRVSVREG
# MPTP inh: blocks calcium-induced mitochondrial swelling. isolated mouse mitochondria, Ca2+ swelling absorbance, 30 min. inhibition, % at 10 µM. 360,000 compounds, 1.4% hits. AID 602449;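 active = inhibition of 50% or more, scaled per plate between neutral and stimulator controls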;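 note: 0% = DMSO wells given calcium and 100% = 1 mM EGTA wells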
# NR3A LBD binder: modulates the human NR3A ligand-binding domain; NR3A LBD differential scanning fluorimetry, Tm shift; 0% = protein alone, 100% = glycine-bound protein; Tm shift relative to glycine control, % at 25 µM; 340,000 compounds, 2.5% hits;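 active = melting temperature shift of at least 10% of the positive control shift, at one fixed dose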
# Myeloid diff MLP: myeloid differentiation induction; ER-HoxA9 myeloid progenitors, lysozyme-GFP differentiation, flow cytometry; calls only at 10 µM; 360,000 compounds, 1% hits;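 active = normalized GFP-positive differentiation at or above the plate's own cutoff, the solvent-only control mean plus 3 SD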;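 note: cells exposed to compound for four days before flow analysis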
# rCAG RNA binder: binds r(CAG) RNA repeats; r(CAG) RNA repeat, TO-PRO-1 dye displacement fluorescence; inhibition, % at 3 µM; 370,000 compounds, 1.3% hits; AID 651821;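 active = inhibition above the plate cutoff, the mean of all test compounds on that plate plus 3 SD, cut at about 35% in these data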;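 note: 0% = DMSO alone and 100% = 100 µM mitoxantrone as full dye displacement; higher means more dye released from RNA so lower well fluorescence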
# FAS-TE inh conf: confirmation of human fatty acid synthase thioesterase inhibitors; shares compounds with FAS TE block; recombinant FAS-TE, OMFH fluorogenic substrate, fluorescence; inhibition, % at 15 µM; 2,300 compounds, 45% hits; AID 624325;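 active = compounds inhibiting the enzyme by at least 50% at 15 µM in any one of the replicates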;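 note: 0% = enzyme with DMSO only and 100% = wells lacking enzyme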
# Active calls of the source: *; i = inactive; / = no result given. In the library only some 5.7% were active in any assay of this set; here they are far more common.
SMILES,FAS TE block,MPTP inh,NR3A LBD binder,Myeloid diff MLP,rCAG RNA binder,FAS-TE inh conf
COC(=O)c1cc2c(c3c4cc(C)ccc4n(S(=O)(=O)c4cccc(C)c4)c13)C(=O)N(Cc1ccc(N(C)C)cc1)C2,/,/,/,/,13.2,/
Nc1nnc(CSCc2ccccc2Cl)s1,-7.7,2.4,1.5,i,2.5,/
COC(=O)C1=C(C)NC(C)=C(C(=O)OC)C1c1ccc(OC(=O)c2oc3ccccc3c2C)c(OC)c1,52.4*,4.6,1.9,i,2.4,17.6
O=c1c2ccccc2c(C=Nc2cccc(S(=O)(=O)NC3=NCCCCC3)c2)c(O)n1Cc1ccccc1,65.3*,2.7,-3.7,i,3.1,5.2
CC1=C(C(=O)Nc2nc3ccccc3s2)C(c2ccco2)C(C#N)=C(SCC(=O)NC2CCCCC2)N1 (stereo not drawn),76.7*,4.6,-3.8,i,13.7,-3.3
O=C(CN1C(=O)S/C(=C\c2ccccn2)C1=O)Nc1ccccc1,1.3,0.0,-0.4,i,1.8,/
CC(C)CC1NC(=O)c2cc3ccccc3cc2-n2c1nc1ccc(Cl)cc1c2=O (stereo not drawn),73.8*,-0.7,/,i,4.2,29.9
FC(F)(F)c1cccc(Nc2cc(-c3ccccc3)nc3ncnn23)c1,-4.6,2.5,3.7,i,-1.4,/
CCn1cc(C(=O)NCCc2ccc(Cl)cc2)c(=O)c2cc(S(=O)(=O)N(C)C)ccc21,74.6*,0.7,21.8*,i,-0.2,34.5
Cc1ccc(OC(=O)N(C)C[C@H]2OCc3cn(nn3)CCCC(=O)N([C@@H](C)CO)C[C@@H]2C)cc1,/,/,/,/,-0.2,/
O=C(Nc1ccccc1Cl)C1C(c2ccccc2)C1(Cl)Cl (stereo not drawn),29.0,0.7,-6.1,i,-5.0,/
Cn1c(=O)c2cc3c(nc2n(C)c1=O)CC(c1ccccc1)CC3=O (stereo not drawn),59.6*,1.1,-0.6,i,-3.5,50.7*
Cc1ccc(-c2cc(C(F)F)n3ncc(C(=O)N4CCc5ccccc5C4)c3n2)cc1,53.1*,6.3,-0.3,i,0.1,1.6
O=C(NCc1ccc2c(c1)OCO2)c1ccc(C2SCC(=O)N2Cc2ccco2)cc1 (stereo not drawn),59.1*,1.8,-2.4,i,9.1,50.3*
CCN1C(=O)[C@@H]2[C@@H](c3ccc(-c4ccc5c(c4)OCO5)c(OC)c3)N3CCCC[C@@]3(C(=O)OC)[C@@H]2C1=O,53.3*,1.2,0.6,i,9.7,17.2
CCCCOc1ccc(C(=O)n2ccc3ccc(-c4ccc5ccn(Cc6ccccc6)c5c4)cc32)cc1,/,/,/,/,8.3,/
O=C1c2ccccc2/C(=C\c2ccc(O[C@@H]3CCCCO3)cc2)N1c1ccccc1,/,/,/,/,7.2,/
O=C(COC(=O)c1cc([N+](=O)[O-])ccc1N1CCOCC1)Nc1cccc(F)c1,90.1*,0.3,0.9,i,4.8,93.0*
C=CCN1[C@@H](CC(C)C)COc2cccc(F)c2S1(=O)=O,/,/,/,/,-0.2,/
Cn1c(=O)c2cc(NC(=S)NCc3ccccc3F)ccc2n1C,-1.6,-1.4,/,i,3.4,/
COc1ccc(C2=C(C=C(C#N)C#N)C(c3ccccc3C)c3ccccc3O2)cc1OC (stereo not drawn),69.2*,34.4,-5.2,i,1.4,17.9
COc1ccccc1CNC(=O)COC(=O)c1cc([N+](=O)[O-])ccc1N1CCOCC1,79.2*,-1.7,1.8,i,-2.6,89.9*
Cn1c(SCC(=O)Nc2ncc(C(F)(F)F)cc2Cl)nnc1-c1ccc(Cl)cc1,80.8*,-8.6,-0.5,i,-5.0,90.2*
C[C@@H]1ON(C)[C@H]2C[C@H]3c4[nH]c5c(-c6ccc(C(F)(F)F)cc6)cccc5c4CCN3C(=O)[C@@H]12,/,/,/,/,7.1,/
COc1ccc(CNC(=O)C[C@H]2C[C@H](C(=O)N3CCCCC3)[C@@]3(CCc4ccccc4)c4[nH]c5ccc(Cl)cc5c4CCN3C2=O)cc1OC,69.4*,-2.7,-4.2,i,8.1,18.8
Cc1ccccc1Br,/,/,/,/,-0.2,/
Cc1ccc(/C=N/NC(=O)c2ccc(C(=O)N/N=C/c3ccc(C)s3)o2)s1,-7.3,3.8,28.3*,i,4.8,/
COC(=O)C1=C(C)N(Cc2cccc(C(F)(F)F)c2)C(=NCc2ccc(OC)cc2)NC1c1ccc(F)cc1 (stereo not drawn),/,/,/,/,9.3,/
